Assay results: PubChem BioAssay (EPA / NIEHS)
Inconclusive results are not listed. Activity calls are given as the source filed them. The calls were made as follows, unless noted: active = hit-call score of the fitted dose curve at least 0.9, where 1 is the maximum; inactive = score below 0.9.

Experiments:
[1] = CCTE_Mundy_HCI_Cortical_NOG_NeuriteLength: CCTE's Neurite Outgrowth Assay in rat cortical cells for Neurite Length, Mundy Lab (AID 2284213)
Procedure, shortened: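 First, rat primary cortical cells were plated and, 2 h later, given test chemical as a 1/10 dilution. Finally, βIII-tubulin immunostaining enabled automated imaging of neurite length.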

[2] = CCTE_Mundy_HCI_Cortical_Synap_Neur_Matur_NeuriteSpotCountPerNeuron: CCTE's Synaptogenesis and Neurite Maturation Assay in rat cortical cells for Neurite Spot Count per Neuron Count, Mundy Lab (AID 2284215)
Procedure, shortened: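 Rat cortical primary cultures; AraC DIV 5 to arrest glia; dosing + media change DIV 7; fixed DIV 12. Anti-MAP2/anti-synaptophysin, Hoechst nuclei; HCI puncta count per neuron, positive fitting direction vs DMSO.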

[3] = CCTE_Mundy_HCI_Cortical_Synap_Neur_Matur_NeuriteCount: CCTE's Synaptogenesis and Neurite Maturation Assay in rat cortical cells for Neurite Count, Mundy Lab (AID 2284222);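 also: exposure from day 7 to day 12 in vitro with readout at day 12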
Procedure, shortened: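 In this multiplexed morphology readout, rat primary cortical neurons are fixed at DIV 12 following dosing at DIV 7 and stained for MAP2, synaptophysin and nuclei. High-content image analysis yields neurite count.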

[4] = CCTE_Mundy_HCI_Cortical_Synap_Neur_Matur_CellBodySpotCount: CCTE's Synaptogenesis and Neurite Maturation Assay in rat cortical cells for Cell Body Spot Count, Mundy Lab (AID 2284223)
Procedure, shortened: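 Rat cortical neurons; AraC @ DIV 5; dose + media change DIV 7; fix DIV 12; anti-MAP2/anti-synaptophysin IF, Hoechst; HCI count of soma synaptophysin puncta/neuron; DMSO = negative control.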

[5] = CCTE_Mundy_HCI_hNP1_Pro_ResponderAvgInten: CCTE's Proliferation Assay in human neuroprogenitor cells, Mundy Lab (AID 2284224; active = hit-call score of the fitted dose curve at least 0.9, where 1 is the maximum)
Procedure, shortened: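 Proliferation was scored as BrdU labelling intensity in human neural progenitors derived from WA09 embryonic cells, measured 26.25 hours after chemical dosing. Activity was fitted relative to DMSO.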

[6] = UKN2_HCS_IMR90_cell_viability: Viability Assessment in the University of Konstanz (UKN) Leist Lab Neural Crest Cell Migration Assay in human induced IMR90 Pluripotent Stem Cells (UKN2) (AID 2284233);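 also: cells exposed to compound for 24 h after a 24 h migration phase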
Procedure, shortened: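 After calcein-AM/Hoechst staining, viability is quantified by high-content fluorescence imaging, relative to DMSO, in iPSC (IMR90)-derived neural crest cells. Exposure lasts 24 h, starting after a 24 h migration period on PLO/laminin/fibronectin coating.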

[7] = CCTE_Mundy_HCI_Cortical_NOG_NeuronCount: CCTE's Neurite Outgrowth Assay in rat cortical cells for Neuron Count, Mundy Lab (AID 2284236; active = hit-call score of the fitted dose curve at least 0.9, where 1 is the maximum;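 also: neurons counted by imaging betaIII-tubulin and Hoechst stained cortical cells; cells exposed to compound for about 48 hours before fixation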)
Procedure, shortened: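 Read-out: neuron number by high-content imaging of betaIII-tubulin (Alexa Fluor-488) and Hoechst-labelled rat primary cortical cells.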

[8] = CCTE_Mundy_HCI_Cortical_NOG_BPCount: CCTE's Neurite Outgrowth Assay in rat cortical cells for Branch Point Count, Mundy Lab (AID 2284237)
Procedure, shortened: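 Measured 50.33 h after dosing, this morphology endpoint uses rat primary cortical cultures labelled for betaIII-tubulin. Branch points are quantified by high-content imaging, with DMSO as negative control and baseline.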

[9] = CCTE_Mundy_HCI_hNP1_Casp3_7: CCTE's Caspase-Glo 3/7 Assay in human neuroprogenitor cells for Apoptosis, Mundy Lab (AID 2284240)
Procedure, shortened: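 Apoptosis is scored by activated caspase-3/7 luminescence in WA09-derived neural progenitor cells, measured 26.5 h after chemical dosing. Values represent gain of signal relative to DMSO vehicle.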

[10] = CCTE_Mundy_HCI_hNP1_CellTiter: CCTE's Cell Titer-Glo 2 Assay in human neuroprogenitor cells for Viability, Mundy Lab (AID 2284241; active = hit-call score of the fitted dose curve at least 0.9, where 1 is the maximum)
Procedure, shortened: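 Human neural progenitor cells (hNP1, WA09-derived) were plated on poly-L-ornithine/laminin and grown 40 to 44 hours at 37 °C, 5% CO2 before chemical addition. Twenty-four hours later, ATP was measured by CellTiter-Glo luminescence; loss of signal versus DMSO indicates reduced viability.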

[11] = CCTE_Mundy_HCI_Cortical_Synap_Neur_Matur_NeuronCount: CCTE's Synaptogenesis and Neurite Maturation Assay in rat cortical cells for Neuron Count, Mundy Lab (AID 2284242; active = hit-call score of the fitted dose curve at least 0.9, where 1 is the maximum)
Procedure, shortened: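 Measured at DIV 12: fluorescently labelled neurons (Hoechst nuclei, MAP2) in rat primary cortical cultures, counted by high-content imaging. AraC suppressed glia from DIV 5; DMSO served as negative control.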

[12] = IUF_NPC2c_oligodendrocyte_migration_120hr: Leibniz Research Institute for Environmental Medicine (IUF) 120-hour Neural Progenitor Cell Migration Assay for Oligodendrocyte Migration (NPC2c) (AID 2284297)
Procedure, shortened: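 Read-out is the mean distance of O4-positive oligodendrocytes from the sphere core edge at 120 h, normalized to radial glia migration and fitted in the gain direction against DMSO. Spheres of primary human neural progenitors differentiated on laminin under continuous compound exposure.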

[13] = IUF_NPC2a_radial_glia_migration_72hr: Leibniz Research Institute for Environmental Medicine (IUF) 72-hour Neural Progenitor Cell Migration Assay for Radial Glia Migration (NPC2a) (AID 2284299)
Procedure, shortened: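 Spheres of human primary neural progenitors migrate on poly-D-lysine/laminin under compound exposure at 37C, 5% CO2. The 72 h radial glia migration distance comes from brightfield images, measured manually.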

[14] = IUF_NPC2b_neuronal_migration_120hr: Leibniz Research Institute for Environmental Medicine (IUF) 120-hour Neural Progenitor Cell Migration Assay for Neuron Migration (NPC2b) (AID 2284300)
Procedure, shortened: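 Read-out is mean distance from sphere edge to each TUBB3-positive neuron at 120 h, expressed relative to radial glia migration distance and to DMSO baseline. Single 0.3 mm human NPC spheres differentiated on laminin under continuous compound exposure.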

[15] = IUF_NPC3_neuronal_differentiation_120hr: Leibniz Research Institute for Environmental Medicine (IUF) 120-hour Neuronal Differentiation Assay (NPC3) (AID 2284301)
Procedure, shortened: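 Value is percent TUBB3-positive neurons among Hoechst-stained nuclei in the migration area, scored by trained CNN after 120 h differentiation. Primary hNPC spheres on poly-D-lysine/laminin, N2 medium, continuous dosing from day 0, half-refeed day 3; DMSO reference.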

[16] = IUF_NPC5_oligodendrocyte_differentiation_120hr: Leibniz Research Institute for Environmental Medicine (IUF) 120-hour Oligodendrocyte Differentiation Assay (NPC5) (AID 2284304; active = hit-call score of the fitted dose curve at least 0.9, where 1 is the maximum;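 also: primary human fetal neural progenitor spheres plated to migrate and differentiate; share of O4-positive cells among Hoechst nuclei found by CNN image analysis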)
Procedure, shortened: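 Oligodendrocyte differentiation was scored after 120 h as the O4-positive share of Hoechst-stained nuclei across the neurosphere migration area, using a trained convolutional neural network on high-content fluorescence images. Human fetal neural progenitor spheres were dosed from day 0, normalised to DMSO.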

[17] = IUF_NPC4_neurite_area_120hr: Leibniz Research Institute for Environmental Medicine (IUF) 120-hour Neuronal Morphology Assay for Neurite Area (NPC4) (AID 2284305; active = hit-call score of the fitted dose curve at least 0.9, where 1 is the maximum)
Procedure, shortened: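 Neurite area (pixels, nuclei excluded) of TUBB3-positive neurons from hNPC spheres differentiating 5 days under continuous exposure at 37 C, 5% CO2. High-content imaging; loss of signal versus DMSO control across 7 concentrations.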

[18] = IUF_NPC2-5_cytotoxicity_72hr: Cytotoxicity Assessment at 72 hours in the Leibniz Research Institute for Environmental Medicine (IUF) Neural Progenitor Cell Migration and Differentiation Assay for Cytotoxicity (NPC2-5) (AID 2284306; active = hit-call score of the fitted dose curve at least 0.9, where 1 is the maximum;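 also: LDH release into supernatant measured by resorufin fluorescence marking membrane damage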)
Procedure, shortened: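 Membrane-integrity cytotoxicity at 72 h, read as LDH-driven resorufin fluorescence in supernatant. hNPC spheres from fetal cortex differentiate on coated plates in N2 medium, 37C, 5% CO2; seven serial compound concentrations plus solvent control (DMSO ≤0.1%).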

[19] = IUF_NPC2-5_cytotoxicity_120hr: Cytotoxicity Assessment at 120 hours in the Leibniz Research Institute for Environmental Medicine (IUF) Neural Progenitor Cell Migration and Differentiation Assay (NPC2-5) (AID 2284307; active = hit-call score of the fitted dose curve at least 0.9, where 1 is the maximum)
Procedure, shortened: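 Sphere plating starts differentiation and exposure together at day 0. Compound solution is half-replaced on day 3. At 120 h, medium supernatant is taken for an LDH membrane-integrity read based on resazurin reduction to resorufin fluorescence.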

[20] = IUF_NPC2-5_cell_number_120hr: Cell Number Assessment at 120 hours in the Leibniz Research Institute for Environmental Medicine (IUF) Neural Progenitor Cell Migration and Differentiation Assay (NPC2-5) (AID 2284308);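 also: count of Hoechst-stained nuclei in migration zone around plated human neural progenitor spheres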
Procedure, shortened: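 hNPC spheres, one per well, PDL/laminin, N2 medium, 37C, 5% CO2. Dosing day 0 → half-medium change with fresh compound day 3 → fix 120 h. Readout: Hoechst+ nuclei count, migration area; 7 concentrations plus solvent control.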

[21] = IUF_NPC2-5_viability_120hr: Viability Assessment at 120 hours in the Leibniz Research Institute for Environmental Medicine (IUF) Neural Progenitor Cell Migration and Differentiation Assay (NPC2-5) (AID 2284312)
Procedure, shortened: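 Alamar blue resorufin fluorescence read after 5 days of differentiation, with compound present from day 0 and replenished at day 3. Primary hNPC spheres on laminin-coated plates, 37C; seven concentrations plus solvent control, fitted against DMSO.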

[22] = IUF_NPC1_cytotoxicity_72hr: Cytotoxicity Assessment at 72 hours in the Leibniz Research Institute for Environmental Medicine (IUF) Neural Progenitor Cell Proliferation Assay (NPC1) (AID 2284332; active = hit-call score of the fitted dose curve at least 0.9, where 1 is the maximum;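 also: rising LDH signal means more cytotoxicity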)
Procedure, shortened: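 Readout is fluorescence from LDH-dependent resazurin conversion, sampled from culture medium after compound contact lasting 72 h. Each well holds one 0.25-0.35 mm human progenitor sphere kept at 37C, 5% CO2 with EGF and FGF.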

[23] = CCTE_Mundy_HCI_iCellGluta_NOG_NeuronCount: CCTE's Neurite Outgrowth Assay in iCellGluta cells for Neuron Count, Mundy Lab (AID 2284340; active = hit-call score of the fitted dose curve at least 0.9, where 1 is the maximum;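 also: cells fixed about 48 h after compound addition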)
Procedure, shortened: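 Neuron count read by automated high-content imaging of Hoechst 33342 and betaIII-tubulin/Alexa Fluor-488 labelling in human iPSC glutamatergic neurons. Activity fitted relative to DMSO.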

[24] = CCTE_Mundy_HCI_iCellGluta_NOG_NeuriteCount: CCTE's Neurite Outgrowth Assay in iCellGluta cells for Neurite Count, Mundy Lab (AID 2284342; active = hit-call score of the fitted dose curve at least 0.9, where 1 is the maximum;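 also: chemical exposure about 48 hours starting 2 hours after plating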)

Measured: outcome

CCCCCC=C(C)C(CC)CCO (centres undefined)
inactive: all assays above
